This note sets out measurements from PubChem BioAssay AID493240 (Broad Institute, 2011).

The whole screen tested about 1,300 compounds, of which about 270 (21%) were called active. Not all results are given here. Results with a measured potency or affinity are listed apart. Values without a mark were called inactive. The rule behind the calls is not given here.

This assay can be described thus: cytotoxicity in parental SK-MEL-5 melanoma cells – cell-based, CellTiter-Glo, cherry-picked, set 3, orthogonal assay for MITF inhibitor project, dose response (AID 493240). As to conditions: SK-MEL-5 viability, ATP luminescence (CellTiter-Glo), 24 h; series mostly up to 35 µM; activity change, negative = viability loss: at the top concentration. In general terms: In ATP-based viability assays light output follows the ATP content of the culture.
Turning to `CC1(C)CC(=O)C=C(NC2=CC3OC(c4ccccc4)OCC3OC2=O)C1` (configuration not stated), the “activity change, negative = viability loss” value is -23.8%.
Regarding `O=[N+]([O-])/C=C\c1ccc(N2CCCC2)c(F)c1`, the “activity change, negative = viability loss” value was -39.5%.
The figure for `O=C(NCc1cccs1)c1nc2c(nnn2Cc2ccccc2Cl)c(=O)[nH]1` is -3%; for `COc1ccc(C2C(C#N)=C(N)Oc3c2oc(CO)cc3=O)cc1` (configuration not stated) it is -0.975%.
For the compound `O=C(O)c1ccc(N/N=C/c2ccc3nccnc3c2)cc1`, the “activity change, negative = viability loss” value was -41.5%.
In the case of `COc1cc([N+](=O)[O-])cc(/C=N/NC(=O)c2ccc(NC(=O)c3ccc(C)cc3)cc2)c1O`, the “activity change, negative = viability loss” value was -2.58%.
As for `CCN1CCN(c2ccc(S(=O)(=O)N3CCOCC3)cc2NC(=O)/C=C/c2ccc([N+](=O)[O-])cc2)CC1`, the “activity change, negative = viability loss” value is -52.7%.
In the case of `CCN1CCN(c2ccc(S(=O)(=O)N3CCCCC3)cc2NC(=O)/C=C/c2ccc([N+](=O)[O-])cc2)CC1` it was -90%.
As to `O=C(NC1CCCC(C(F)(F)F)C1)c1ccc([N+](=O)[O-])o1` (configuration not stated), the “activity change, negative = viability loss” value was -26.7%.
With `COc1cccc(-c2ccc3c(N)c(C(=O)NC4CC4)sc3n2)c1`, the “activity change, negative = viability loss” value is 4.82%.
Regarding `CC(Oc1cccc(Br)c1)C(=O)NNC(=O)c1ccccn1` (configuration not stated), the “activity change, negative = viability loss” value was -39.2%.
Regarding `C/C(=N\NC(=O)C(c1ccccc1)c1ccccc1)c1ccccn1`, the “activity change, negative = viability loss” value is -43.6%.
Regarding `CC1CCN(c2ccc(NC(=O)c3cccnc3)cc2)CC1`, the “activity change, negative = viability loss” value was -3.45%.
The figure for `COC(=O)c1ccc(/C=N/Nc2nc(C)c(C)s2)cc1` is -5.59%.
In the case of `CS/C(N)=N/N=C/c1ccc2c(c1)OCO2` it was -6.57%.
The figure for `COc1cc(CN2CCC(C(N)=O)CC2)ccc1OCc1ccccc1` is -13.3%.
As to `COc1cc2c(cc1OC)C(C)N(S(=O)(=O)c1cnc(Cl)c(Cl)c1)CC2` (configuration not stated), the “activity change, negative = viability loss” value was -14.2%.
With `CCOc1ccc(N/C=C/C(=O)c2ccc(OC)c(OC)c2)cc1`, the “activity change, negative = viability loss” value is -2.16%.
The figure for `N/C(=N\OC(=O)c1ccc(Cl)cc1Cl)c1ccncc1` is 3.52%; for `O=C1CN(c2ccccc2)C(=S)N1C(=O)c1ccccc1` it is -0.936%; for `O=C1C=CC(=C(c2ccc(O)cc2)c2ccc(O)cc2)C=C1` it is -65.4%.
For the compound `COC(=O)CCS(=O)(=O)c1nc(-c2ccccc2)cc(C(F)(F)F)n1`, the “activity change, negative = viability loss” value is -90.5%.
Regarding `COc1ccccc1-c1cc(C(F)(F)F)nc(S(C)(=O)=O)n1`, the “activity change, negative = viability loss” value is -87.5%.
In the case of `N=C1C(c2nc3ccccc3[nH]2)=C(O)CN1C1CCCCC1` it was 0.386%; in that of `Cc1ccc(C(=O)Nc2ccccc2Cl)cc1`, -19.9%.
The figure for `Cc1cc(C(=O)CCl)c(C)n1CCc1ccc(F)cc1` is -36.8%.
The figure for `Cc1ccc2nc(NC(=O)CSCC(=O)OCC(=O)c3ccccc3)sc2c1` is 3.83%; for `CCCCN=C(C)c1c(O)c2ccccc2oc1=O` it is 10%.
As to `O=C(Nc1ccc(Cl)cc1)Nc1cccc(C(=O)O)c1`, the “activity change, negative = viability loss” value is -12.4%.
The figure for `Cc1oc(=O)c(NC(=O)c2ccccc2)cc1C(=O)c1ccccc1` is -13.9%.
Turning to `COc1ccc(NC(=O)NC(=O)c2ccccc2)cc1`, the “activity change, negative = viability loss” value is 5.71%.
Take `Cc1ccc(NC(=O)c2ccccc2)cc1`: the “activity change, negative = viability loss” value is -7.34%.
In the case of `COc1ccc(COC(=O)c2cc([N+](=O)[O-])ccc2N2CCOCC2)cc1F` it was 6.58%.
In the case of `CN(C)c1ccc(/C=C/c2cccc[n+]2[O-])cc1` it was -16.4%; in that of `Cc1ccc(NC(=O)Cc2noc3ccccc23)cc1`, -4.59%.
In the case of `CC(=NNc1nc2ccccc2o1)c1cc2ccccc2cn1` it was -10.6%.
Take `COC(=O)c1ccc(COc2ccc3c(c2)CCC3)o1`: the “activity change, negative = viability loss” value is -0.066%.
In the case of `Fc1ccc(-c2nnc(-c3ccc(F)cc3)o2)cc1` it was -15.4%.
Take `COc1cccc(-c2nnc3sc(-c4cccs4)nn23)c1`: the “activity change, negative = viability loss” value is 3.21%.
Regarding `Nc1ncnc(Sc2ncccn2)c1[N+](=O)[O-]`, the “activity change, negative = viability loss” value was -18%.
In the case of `O=C(CSc1ccccn1)c1ccc2c(c1)OCO2` it was 5.91%; in that of `O=C(CCl)N1CCN(S(=O)(=O)c2ccc3c(c2)CCC3)CC1`, -30.6%; in that of `N#C/C(=C(/O)CCl)c1nc2ccccc2[nH]1`, -8.54%.
Consider `O=C(Nc1nc(-c2ccccn2)cs1)c1ccc([N+](=O)[O-])o1`, for which the “activity change, negative = viability loss” value was -8.07%.
The figure for `C/C(=C\c1ccccc1)C(=O)Nc1ccc(Cl)cn1` is 2.07%; for `COc1cc(SC)ccc1C(=O)NCCOc1ccccc1Cl` it is -10.2%; for `COCCNC(=O)c1cc2sc3ccccc3c2s1` it is -2.65%.
As for `CCn1c(=O)c(C(=O)NCc2ccccc2Cl)c(O)c2ccccc21`, the “activity change, negative = viability loss” value was -7.51%.
With `O=c1nc(N/N=C/c2ccccn2)cn[nH]1`, the “activity change, negative = viability loss” value is -12.3%.
The figure for `O=C(CCl)N(c1ccccc1)c1c[nH]c2ccccc12` is -12.6%; for `Cc1ccc(NC(=O)Nc2ccccc2)nc1` it is -8.06%; for `FC(F)(F)c1cc(CCN2CCNC[C@@H]2Cc2ccccc2)cc(C(F)(F)F)c1` it is -36.9%.
The figure for `CCSc1ccccc1C(=O)n1nnc2ccccc21` is -14.9%; for `Cc1cc(C(=O)COc2cccnc2[N+](=O)[O-])c(C)n1-c1ccccc1` it is -5.32%.
In the case of `Cc1cc(C)c2ccc(N)nc2c1O` it was -18.6%.
Regarding `Cc1cc(C(F)(F)F)c2c(N)c(C(=O)Nc3cc(C)on3)sc2n1`, the “activity change, negative = viability loss” value was -11.3%.
In the case of `O=C(Cn1cnc2c(oc3ccccc32)c1=O)c1ccccc1` it was -8.3%; in that of `Cc1nc(C)c(C(=O)N/N=C/c2cc(Br)ccc2O)s1`, -19.8%.
In the case of `CCCCNc1nc(=S)n(-c2ccccc2)c(C)c1C(C)=O` it was -8.68%.
As for `COCCn1c(C)cc(C(=O)COC(=O)c2ccccc2Br)c1C`, the “activity change, negative = viability loss” value was 1.32%.
In the case of `CCC(=O)NCCc1nc2cc(NC(=O)c3cccc([N+](=O)[O-])c3)ccc2n1C` it was 0.147%.
On to `Cc1ccc(/C=N/Nc2ccc(C(=O)O)cc2)s1`, for which the “activity change, negative = viability loss” value is -11.2%.
The figure for `CC(C)(C)c1ccc(/C=N/Nc2ccc(C(=O)O)cc2)cc1` is -0.109%.
As for `COc1cccc(CNc2nc3ccccc3n2C)c1O`, the “activity change, negative = viability loss” value was -11.7%.
`CC(=O)N(c1nnc(-c2cccc(C)c2)s1)C1CCCC1`: the “activity change, negative = viability loss” value is -0.421%.
In the case of `CCOC(=O)c1ccc2nc(C)c(CCC(C)=O)c(Cl)c2c1` it was -10.8%; in that of `CCCOCc1ccc(O)c2ncccc12`, -39.2%.
With `O=S(=O)(c1ccc(Cl)cc1)N1CCN(Cc2ccc(O)c3ncccc23)CC1`, the “activity change, negative = viability loss” value is -16.5%.
The figure for `O=C(CSC(=S)N1CCCCC1)c1c(F)cccc1F` is -8.79%; for `c1ccc(Cc2cc(-c3ccccc3)on2)cc1` it is 0.069%; for `COc1cc2c(c(OC)c1OC)-c1ccc(OC)c(=O)cc1C(NC(C)=O)CC2` (configuration not stated) it is -10.5%.
In the case of `CCN1c2ccccc2NC2C1C(C(C)=O)C(=O)N2c1ccc(Cl)cc1` (configuration not stated) it was -27.8%.
As to `COc1cnc(-c2ccccn2)nc1NC(C)C`, the “activity change, negative = viability loss” value is -48.6%.
In the case of `N#CCSc1nc2ccccc2c2nc3ccccc3n12`, the “activity change, negative = viability loss” value was -26.7%.
The figure for `Cc1ccc(SCc2cn3cc(Cl)ccc3n2)cc1` is -2.16%; for `CC(=O)Nc1ccc(S(=O)(=O)N2CCn3cccc3C2C)cc1` (configuration not stated) it is -15.5%; for `CN1CCN(C2=C(NS(=O)(=O)c3cccs3)C(=O)c3ccccc3C2=O)CC1` it is -45.7%.
